# Test results: the supplement of paper PMC7801607
# Legend:
# [1] = test system: CHO; assay: % viability of CHO cells (MTT); higher = less toxic; details: 48 h
# In short: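 Viability was given as a percentage of untreated cells and measured colorimetrically by the tetrazolium (MTT) assay. Before this, CHO cells at 10^6 cells/well in 200 µL attached overnight, then received fresh medium containing compound at 2 or 20 µM for 48 h.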
# [2] = test system: HepG2-A16-CD81; assay: % inhibition of HepG2 viability (CellTiter-Glo); higher = more toxic; details: 5 µM;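 also: HepG2-A16-CD81 hepatoma cells plated as in the liver-stage assay but without sporozoites, with DMSO wells as negative and 25 µM puromycin as positive control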
# [3] = test system: Plasmodium falciparum NF54 stage IV/V gametocytes; assay: % inhibition of gametocyte viability (PrestoBlue); higher = more inhibition; details: 48 h
# In short: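 Values are percent inhibition of gametocyte viability, normalised to vehicle and kill controls in a single run. Stage IV/V NF54 gametocytes (2% gametocytaemia, 5% haematocrit, 100 µL/well) were held with compound at 1 or 5 µM for 48 h at 37 °C, stationary and hypoxic. Viability was read as 612 nm fluorescence on 70 µL of supernatant after a 2 h incubation with 10 µL PrestoBlue.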
# [4] = test system: Plasmodium falciparum NF54 asexual blood stage; assay: % inhibition of asexual blood stage proliferation (pLDH); higher = more inhibition; details: 72 h
# In short: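 Using 96-well plates, the screen was run twice on separate occasions with Plasmodium falciparum NF54 ring-stage cultures at 1% haematocrit and 2% parasitaemia. Each culture was exposed to compound at 2 or 20 µM for 72 h at 37 °C under a gas mix of 4% CO2, 3% O2 and 93% N2. After incubation, the parasite lactate dehydrogenase assay was read colorimetrically at 620 nm. From this readout, percent inhibition of asexual proliferation was derived against control wells.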
# [5] = test system: Plasmodium falciparum NF54 stage IV/V gametocytes; assay: % inhibition of gametocyte viability (ATP bioluminescence); higher = more inhibition; details: 24 h
# In short: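 Viability of stage IV/V NF54 gametocytes is given as percent inhibition, normalised to control wells in a single run. Gametocytes enriched on density gradients were seeded at 30,000 per well in 96-well plates with compound at 1 or 5 µM and held at 37 °C for 24 h. ATP was then read with the Promega BacTiter Glo bioluminescence system.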
# [6] = test system: Plasmodium falciparum NF54 stage IV/V gametocytes; assay: % inhibition of gametocyte viability (luciferase reporter); higher = more inhibition; details: 48 h
# In short: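 Percent inhibition was normalised to controls from a single run. Stage IV/V gametocytes of the NF54-Pfs16-GFP-Luc line, at 2% gametocytaemia and 2% haematocrit, were exposed to compound at 1 or 5 µM for 48 h at 37 °C under stationary, hypoxic conditions. Luminescence was then read from 30 µL lysate mixed with 30 µL Promega luciferin substrate on a GloMax-Multi+ reader with 10 s integration.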
Structure (SMILES),% viability of CHO cells ([1]; 2 µM) [%],% viability of CHO cells ([1]; 20 µM) [%],% inhibition of HepG2 viability [2] [%],% inhibition of gametocyte viability ([3]; 1 µM) [%],% inhibition of gametocyte viability ([3]; 5 µM) [%],% inhibition of asexual blood stage proliferation ([4]; 2 µM) [%],% inhibition of asexual blood stage proliferation ([4]; 20 µM) [%],% inhibition of gametocyte viability ([5]; 1 µM) [%],% inhibition of gametocyte viability ([5]; 5 µM) [%],% inhibition of gametocyte viability ([6]; 1 µM) [%],% inhibition of gametocyte viability ([6]; 5 µM) [%]
Nc1nc(=O)c(Br)c(-c2cccc(Cl)c2)[nH]1,102,109,6.4,9.16,21,18.2,68.9,4.05,< 0,< 0,5.01
CCc1cc(O)c(Oc2ccc(C(N)=O)cc2F)cc1F,116,100,3.65,18.7,17.8,54.5,62.6,< 0,< 0,< 0,< 0
Clc1cc(Cl)c2c(c1)CCc1ccccc1C2n1ccnc1 (configuration not stated),100,76.3,26.4,64.7,76.1,94.1,89.5,25.2,75.4,< 0,81.4
O=C(O)c1cc(-c2ccc(Br)cc2)nc2ccc(Cl)cc12,96.8,111,3.15,14.7,5.76,7.74,-6.63,< 0,< 0,< 0,< 0
O=C(NO)C1(CS(=O)(=O)c2ccc(Oc3ccc(Cl)cc3)cc2)CCOCC1,108,76.6,7.05,22.6,28.2,28.1,34.1,< 0,< 0,2.48,< 0
OC(Cn1cncn1)(Cn1cncn1)c1ccc(F)cc1F,76.1,-3.55,-1.31,< 0,< 0,-1.25,-5.32,< 0,< 0,< 0,< 0
CSC[C@H]1CN(Cc2c[nH]c3c(N)ncnc23)C[C@@H]1O,68.9,46.2,8.54,< 0,< 0,14.2,8.91,< 0,< 0,< 0,6.79
